The structures appear in SMILES notation. Activity calls are given as the source filed them. How the source made its calls: active means hit-call score of the fitted dose curve at least 0.9, where 1 is the maximum; inactive means score below 0.9.

This passage reports outcome and AC50 results from PubChem BioAssay (EPA / NIEHS).

A short description of the assay: ATG_GRE_CIS: Attagene CIS-FACTORIAL HepG2 Assay for human Glucocorticoid Response Elements (GRE) (AID 2282947). Conditions: HepG2 GRE cis-reporter, Attagene multiplex mRNA; actives raise or lower the signal. The procedure:
ATG_CIS is a cell-based, multiplexed-readout assay that uses HepG2, a human liver cell line, with measurements taken at 24 hours after chemical dosing in a 24-well plate.ATG_GRE_CIS is one of 52 assay component(s) measured or calculated from the ATG_CIS assay. It is designed to make measurements of mRNA induction, a form of inducible reporter, as detected with fluorescence intensity signals by Reverse transcription polymerase chain reaction (RT-PCR) and Capillary electrophoresis technology.Data from the assay component ATG_GRE_CIS was analyzed into 1 assay endpoint. This assay endpoint, ATG_GRE_CIS, was analyzed with bidirectional fitting relative to DMSO as the negative control and baseline of activity. Using a type of inducible reporter, measures of mRNA for gain or loss-of-signal activity can be used to understand the reporter gene at the transcription factor-level as they relate to the gene NR3C1. Furthermore, this assay endpoint can be referred to as a primary readout, because this assay has produced multiple assay endpoints where this one serves a reporter gene function. To generalize the intended target to other relatable targets, this assay endpoint is annotated to the nuclear receptor intended target family, where the subfamily is steroidal.
Human liver HepG2 cells are transiently transfected with multiple reporter transcription units (MRTUs) in 6-well plates using FuGene 6 reagent (Roche; 3 ml FuGene/1 mg DNA). The MRTU constructs are regulated by a cis-regulating element (promoter). […] A major difference between the CIS and TRANS system is that in CIS activities of endogenous TFs are measured, whereas the TRANS assay evaluates changes in activities of exogenous, chimeric NR-Gal4 proteins. […] At the end of 24 hour incubation, total RNA was isolated using TriZol reagent (Invitrogen). The isolated RNA is then reverse-transcribed using oligo(dT) primer and Mo-MLV reverse transcriptase (Invitrogen) with DNAse I (Ambion) treatment for 30 min. The one-tenth of the produced cDNA was amplified by PCR using Taq DNA polymerase (Invitrogen) and two reporter sequence-specific primers. The PCR products were fluorescently labeled by primer extension with 6-arboxyfluorescein (6-FAM) 5'-labeled reporter sequence-specific primer (2 min at 95 C, 20 s at 68 C and 10 min at 72 C) and these products were digested with 5U of HpaI (New England Biolabs) for 2h at 37 C. The fragments were purified using Qiaquick PCR columns (Qiagen), analyzed on an ABI 3130xL genetic analyzer (Applied Biosystems) with peak positions identified by using a set of X-rhodamine (ROX)-labeled MapMarker1000 molecular weight standards (BioVentures). The raw capillary electrophoresis data was processed using Attagraph software (Attagene).
As to `CS(=O)(=O)c1cc(C(F)(F)F)ccc1C(=O)c1cnoc1C1CC1`, the compound was classed as inactive.

For `CC(C)=CC1C(C(=O)OCc2coc(Cc3ccccc3)c2)C1(C)C` (stereo not given), the compound was classed as inactive.

Regarding `CCCC(=NOCC)C1=C(O)CC(CC(C)SCC)CC1=O` (stereo not given), the compound was classed as inactive.

For the compound `CCN(CC)c1nc(C)cc(OP(=S)(OC)OC)n1`, the outcome was inactive.

On to `CCCN(CC)CC1COC2(CCC(C(C)(C)C)CC2)O1` (stereo not given), for which the compound was classed as inactive.

For `COc1cc(OC)nc(NC(=O)NS(=O)(=O)c2ncccc2OCC(F)(F)F)n1`, the outcome was inactive.

In the case of `Nc1c(Cl)c(Cl)nc(C(=O)O)c1Cl`, the call was inactive.

On to `CCNP(=S)(OC)O/C(C)=C/C(=O)OC(C)C` (stereo not given), for which the result was inactive.

Regarding `COc1cc(Cl)c(OC)cc1Cl`, the outcome was inactive.

For the compound `O=c1n(Cl)c(=O)n(Cl)c(=O)n1Cl`, the compound was called inactive.

For `Cn1c(-c2ccccc2)cc(-c2ccccc2)[n+]1C`, the call was inactive.

As for `OC(c1ccc(Cl)cc1)(c1ccc(Cl)cc1)C(Cl)(Cl)Cl`, the compound was called inactive.

As for `CCNC(=O)NC(=O)C(C#N)=NOC`, the compound was classed as inactive.

For `COC(=O)NC(=S)Nc1ccccc1NC(=S)NC(=O)OC`, the compound was called inactive.

Regarding `Nc1cnn(-c2ccccc2)c(=O)c1Cl`, the result was inactive.

As for `COP(=S)(OC)Oc1ccc([N+](=O)[O-])c(C)c1`, the result was inactive.

For `CSC(=O)c1c(C(F)F)nc(C(F)(F)F)c(C(=O)SC)c1CC(C)C`, the result was inactive.

For the compound `O=C(Nc1ccccc1-c1ccc(Cl)cc1)c1cccnc1Cl`, the result was inactive.

Take `CCCCC(O)(Cn1cncn1)c1ccc(Cl)cc1Cl` (stereo not given): the outcome was inactive.

As to `CS(=O)(=O)c1ccc(C(=O)C2C(=O)CCCC2=O)c([N+](=O)[O-])c1`, the compound was classed as inactive.

In the case of `N#Cc1c[nH]cc1-c1cccc2c1OC(F)(F)O2`, the outcome was inactive.

With `Nc1c(Cl)c(F)nc(OCC(=O)O)c1Cl`, the result was inactive.

Turning to `CC(C)N1C(=O)N(c2ccccc2)CSC1=NC(C)(C)C`, the compound was called inactive.

On to `COC(=O)NS(=O)(=O)c1ccc(N)cc1`, for which the outcome was inactive.

Consider `COCC(C)N(C(=O)CCl)c1c(C)csc1C` (stereo not given), for which the call was inactive.

Regarding `Cc1cc(C)nc(Nc2ccccc2)n1`, the result was inactive.

Turning to `N#CN=C1SCCN1Cc1ccc(Cl)nc1`, the compound was classed as inactive.

For the compound `Cc1cnc(C2=NC(C)(C(C)C)C(=O)N2)c(C(=O)O)c1` (stereo not given), the compound was called inactive.

`Clc1nc(Cl)nc(Nc2ccccc2Cl)n1`: the outcome was inactive.

Turning to `COC(=O)N(C(=O)N1CO[C@@]2(C(=O)OC)Cc3cc(Cl)ccc3C2=N1)c1ccc(OC(F)(F)F)cc1`, the result was inactive.

For `N#Cc1c(Cl)cccc1Cl`, the compound was classed as inactive.

`CCOP(=O)(OCC)Oc1nc(Cl)c(Cl)cc1Cl`: the compound was classed as inactive.

As for `CC(C)N1C(=O)c2ccccc2NS1(=O)=O`, the compound was called inactive.

Take `CCOc1nc(F)cc2nc(S(=O)(=O)Nc3c(Cl)cccc3Cl)nn12`: the call was inactive.

Turning to `Cc1ccc(N=CN(C)C=Nc2ccc(C)cc2C)c(C)c1`, the outcome was inactive.

For the compound `O=C(O)c1c(Cl)ccc2cc(Cl)cnc12`, the compound was classed as inactive.

As to `C=CCOC(=O)C(C)(C)OC(=O)c1cc(-n2c(=O)cc(C(F)(F)F)n(C)c2=O)ccc1Cl`, the result was inactive.

On to `COc1ccc(-c2ccccc2)cc1NNC(=O)OC(C)C`, for which the AC50 was 13.2 µM (active).

Take `CC(C)(C)C(=O)C(Oc1ccc(Cl)cc1)n1cncn1` (stereo not given): the outcome was inactive.

For the compound `COCc1cnc(C2=NC(C)(C(C)C)C(=O)N2)c(C(=O)O)c1` (stereo not given), the result was inactive.
